Shown are actives, neighbours in structure and some others; about 21% of the full set was active somewhere.
Pf growth 48h: P. falciparum growth inhibition at 48 hours (one generation). P. falciparum luciferase growth in erythrocytes, 48 h. Potency, µM (series often up to 28.7 µM), most hits filed as inhibitors. hit rate 5.9% among 310,000. AID 504832
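Luminescence readout; reporter = integrated firefly luciferase in P. falciparum. RBC culture at 2% hematocrit, 0.1% parasitemia final, 37 C/5% CO2; decreased signal taken as growth inhibition.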
Cycloheximide cs: counter-screen hit for Shiga toxin inhibitors, cycloheximide. hit rate 12% among 300,000. max response, %. cell reporter, cycloheximide protein synthesis inhibition counterscreen; in the data active = max response mostly above about 13%, no sharp cut-off; inactive = mostly below about 14%; note: read at 38.3 µM for the half of the compounds with a filed dose
Pf growth 96h: inhibits malaria parasite growth, 96 h | P. falciparum luciferase reporter growth, 96 h | Potency, µM (titrated, usually from 28.7 µM), usual class: inhibitors | hit rate 6.9% among 320,000
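Cell-based qHTS: luciferase-tagged P. falciparum in erythrocytes (2% hematocrit, 0.05% parasitemia final) incubated with compounds for 96 hours, 37 C, 5% CO2; luciferase detection reagent then added and luminescence measured.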
Shiga inhibitor: inhibitors of Shiga toxin in Vero cells. hit rate 9.2% among 290,000. inhibition, % at 38.7 µM. AID 2315. Vero cells, Shiga toxin protein synthesis inhibition reporter; in the data active = inhibition mostly above about 28%, no sharp cut-off; inactive = mostly below about 43%
Large screens that a line does not name were inactive. Unless noted, calls come from the whole dose curve; as a rule, active = well fitted inhibition curve with a large enough effect; inconclusive = small, poorly fitted or top-dose-only effect, or another doubt; inactive = no such curve, though single readings can be large or run the other way.

COC(=O)c1ccccc1NC(=O)COC(=O)[C@H](C)NC(N)=O	Pf growth 48h inconclusive, Pf growth 96h inconclusive
CSc1nsc(SCc2ccc(Cl)cc2)n1	none
O=C1C=CC(=O)N1c1cccc(-c2ccccc2)c1	none
CCCCCC(=O)Nc1ccc(Cl)cn1	Cycloheximide cs 39, Shiga inhibitor 61
N#C/C(=C\c1ccc(Cl)cc1)c1nc2ccccc2o1	none
O=C(CSc1nc(C2CC2)nc2ccccc12)N1c2ccccc2Sc2ccccc21	Pf growth 48h inconclusive, Pf growth 96h inconclusive
Cc1cccc(CSc2nc3sc(C)c(C)c3c(=O)n2Cc2ccco2)c1	Pf growth 48h 15µM (no result: Pf growth 96h)
OCC1(CCOc2ccccc2)CCN(Cc2cccn2-c2ncccn2)CC1	Pf growth 48h inconclusive
Cc1cc(OCC(=O)Nc2ccc(S(=O)(=O)NC3=NCCCCC3)cc2)c(C(C)C)cc1Cl	Pf growth 96h inconclusive
Nc1nc(SCc2ccc([N+](=O)[O-])cc2)nc2nc3c(cc12)CCCC3	Pf growth 48h inconclusive, Pf growth 96h 1.5µM
O=C(NCc1ccccn1)C1CC(c2ccc(F)cc2)=NO1 (stereo unspecified)	Pf growth 96h 2.9µM (no result: Pf growth 48h)
CCOc1ccc(NC(=O)Nc2ccc3c(c2)nc(C)n3C)cc1	Pf growth 48h inconclusive
Cc1ccc(/C=C/C(=O)OC(C)C(=O)NC2CCCCC2C)o1 (stereo unspecified)	none (no result: Cycloheximide cs, Shiga inhibitor)
O=C(N/N=C/c1sc(=O)[nH]c1-[n+]1ccc2ccccc2c1)c1ccccc1[O-]	Cycloheximide cs 27.1, Shiga inhibitor 48.4
O=C(Nc1ccccc1)c1cccc(N2C(=O)C3C4C=CC(C4)C3C2=O)c1 (stereo unspecified)	Cycloheximide cs 19, Pf growth 96h inconclusive
CCC(=O)NC1OC(CO)C(O)C(O)C1O (stereo unspecified)	none
CCOC(=O)c1sc(N/N=C/c2ccccc2)nc1C	Cycloheximide cs 84.8, Shiga inhibitor 34.3
Oc1c(C=Nc2ccccc2Cl)[nH]c2ccccc12	Pf growth 48h inconclusive, Cycloheximide cs 47.3, Pf growth 96h inconclusive, Shiga inhibitor 77.3
CCOC(=O)C1(Cc2ccccc2)CCN(Cc2cccc(OC)c2O)CC1	Pf growth 48h inconclusive, Pf growth 96h 10µM
Cc1ccccc1N1C(=O)C2ON(c3ccccc3)C(c3ccco3)C2C1=O (stereo unspecified)	none
CN(Cc1ccccc1)Cc1nc2c(c(=O)n(C)c(=O)n2C)n1Cc1ccccc1Cl	Pf growth 96h inconclusive (no result: Pf growth 48h)
Cc1cc(C)n(-c2ccc(C(=O)Nc3nnc(C)s3)cc2)n1	none (no result: Pf growth 48h)
Cc1ccccc1N1CC(C(=O)N2CCCCCC2)CC1=O (stereo unspecified)	none (no result: Cycloheximide cs, Shiga inhibitor)
O=C(N/N=C1/CC2C=CCC12)c1ccc(Br)o1 (stereo unspecified)	Cycloheximide cs 74, Shiga inhibitor 75
O=C(Nc1ccc(-c2noc(CCc3ccccc3)n2)cc1)c1cccnc1	Pf growth 48h inconclusive, Cycloheximide cs 27, Shiga inhibitor 40
COc1ccc(CNc2ncnc3c2[nH]c2ccccc23)cc1	Pf growth 48h 2.3µM, Pf growth 96h 1.7µM
CC(C)n1cc(/C=C2\NC(=O)N(c3cccc(Cl)c3)C2=O)c2ccccc21	Pf growth 96h inconclusive (no result: Pf growth 48h)
C=CCOn1c(=O)c(-c2ccc(OCC)cc2)[n+]([O-])c2ccccc21	none
Cc1ccc(NC(=S)N2CCC(N(C)CC3CCCO3)CC2)c(C)c1 (stereo unspecified)	none (no result: Pf growth 48h)
COc1ccc(NC(=O)c2cc3n(n2)C(C(F)(F)F)CC(c2ccc4c(c2)OCO4)N3)cc1OC (stereo unspecified)	Pf growth 96h 3.3µM
CCCn1c(SCC(=O)Nc2ccccc2Oc2ccccc2)n[nH]c1=O	none (no result: Pf growth 48h)
O=C1c2ccccc2C(=O)N1CCSC(=S)N1CCOCC1	Cycloheximide cs 26
CCCCCOc1ccc(Cn2ccnc2)cc1[N+](=O)[O-]	Pf growth 48h inconclusive, Pf growth 96h inconclusive, Shiga inhibitor 64
O=C(Nc1ccccc1OC(F)F)c1cccc(S(=O)(=O)N2CCCC2)c1	Pf growth 96h inconclusive
CCCC1CCc2[nH]nc(C(=O)NN)c2C1 (stereo unspecified)	none (no result: Cycloheximide cs, Shiga inhibitor)
COc1ccccc1N1CCN(CC(=O)c2c(C)[nH]c3cc(C)ccc23)CC1	Pf growth 48h 13µM
Cc1ccc(Nc2nc(N)nc(CSC(=S)N3CCOCC3)n2)cc1	Cycloheximide cs 46, Shiga inhibitor 96
N/C(=N\OC(=O)c1cc(-c2ccccc2)nc2ccccc12)c1cccnc1	Pf growth 48h inconclusive
COCC1CCCCN1Cc1cn[nH]c1-c1ccc(OC)cc1OC (stereo unspecified)	Pf growth 96h inconclusive
Cc1[nH]c2ccccc2c1C(=O)C(C)OC(=O)c1ccc(Cl)nc1 (stereo unspecified)	Pf growth 48h inconclusive (no result: Cycloheximide cs, Shiga inhibitor)
c1ccc2c(c1)ccc1ncccc12	none
O=C(O)c1ccc2c(c1)C(=O)N([C@H](Cc1c3ccccc3cc3ccccc13)C(=O)O)C2=O	none
NNc1ccc(Cl)c(C(=O)O)c1	Cycloheximide cs 35.5, Shiga inhibitor 95.5
Cc1cccc(NC(=O)c2ccc3c(c2)CCN3S(C)(=O)=O)c1	Cycloheximide cs 29, Shiga inhibitor 47
CCn1c(CC(=O)Nc2ccc(F)cc2)nnc1SCC(=O)N1CCOCC1	none
COc1ccc(CN2CC(=O)N(c3cccc(Cl)c3)C2=S)cc1OC	Pf growth 48h 10µM
CCOC(=O)c1cnc2c(C(=O)OC)cccc2c1NCc1cccnc1	none
N#CC(C#N)=Cc1ccc(N2CCCC2)cc1	Cycloheximide cs 28.5
O=C(CSc1nc2c(sc3ccccc32)c(=O)n1-c1ccccc1)NCc1ccco1	Pf growth 48h inconclusive, Cycloheximide cs 29.9
COc1cc(OC)cc(C(=O)Nc2ccc3nc4n(c(=O)c3c2)CCCCC4)c1	Cycloheximide cs 46, Pf growth 96h 13µM, Shiga inhibitor 49
O=C1N(CCCN2C(=O)C3(OCCO3)c3ccccc32)c2ccccc2C12OCCO2	Pf growth 48h inconclusive, Pf growth 96h 8.28µM
O=[N+]([O-])c1ccc(SCc2ccco2)cc1N1CCOCC1	Pf growth 48h inconclusive, Cycloheximide cs 29, Shiga inhibitor 54
CCCCc1ccc(NC(=O)C2CCCO2)cc1 (stereo unspecified)	Cycloheximide cs 55, Shiga inhibitor 72
